These results are taken from ChEMBL document CHEMBL2218924, “A broad activity screen in support of a chemogenomic map for kinase signalling research and drug discovery” (Biochem J, 2013).

The assay concerns the target T1, Tyrosine-protein kinase ZAP-70 (Homo sapiens) (UniProt P43403).
T1 sequence (whole entry): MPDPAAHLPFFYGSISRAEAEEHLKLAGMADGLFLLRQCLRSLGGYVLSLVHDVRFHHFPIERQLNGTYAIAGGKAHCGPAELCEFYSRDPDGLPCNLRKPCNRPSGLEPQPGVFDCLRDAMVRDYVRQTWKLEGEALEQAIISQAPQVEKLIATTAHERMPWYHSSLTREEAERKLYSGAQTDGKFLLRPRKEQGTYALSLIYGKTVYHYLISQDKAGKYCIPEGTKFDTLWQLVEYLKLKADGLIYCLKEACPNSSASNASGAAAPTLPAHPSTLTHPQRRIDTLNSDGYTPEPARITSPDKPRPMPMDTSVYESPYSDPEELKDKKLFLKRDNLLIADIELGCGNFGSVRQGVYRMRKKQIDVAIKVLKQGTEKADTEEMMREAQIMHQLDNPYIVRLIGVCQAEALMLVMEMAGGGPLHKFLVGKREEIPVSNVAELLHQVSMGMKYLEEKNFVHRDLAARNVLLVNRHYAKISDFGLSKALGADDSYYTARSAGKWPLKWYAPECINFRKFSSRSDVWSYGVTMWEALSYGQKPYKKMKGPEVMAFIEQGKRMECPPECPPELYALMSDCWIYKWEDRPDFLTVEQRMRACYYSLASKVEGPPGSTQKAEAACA
Conditions: at 10 µM.
Take `CNc1cc2c(Nc3cccc(Br)c3)ncnc2cn1`: the residual activity worked out at 108%. Under `O=C1c2ccccc2-[n+]2ccc3c([nH]c4ccccc43)c21` stands 132%; under `O=C1NC(=O)/C(=C\c2ccc3nccnc3c2)S1`, 94%; under `CCN(CC)CCCCN1c2ccccc2Oc2ccc(Cl)cc21`, 124%. `CC[n+]1c(/C=C/N(C)c2ccccc2)n(-c2ccccc2)c2ccc(-c3nc4ccccc4s3)cc21`: the residual activity was 130%. For the compound `O=C(Nc1cccc(Nc2nccc(Nc3cccc(C(F)(F)F)c3)n2)c1)C1CC1`, the residual activity worked out at 116%. Turning to `O=c1cc(N2CCNCC2)oc2c(-c3ccccc3)cccc12`, the residual activity is 99%. On to `Nc1ncnc2c1c(-c1ccc(Oc3ccccc3)cc1)cn2C1CCCC1`, for which the residual activity stood at 99%. With `Oc1n[nH]c2nnc(-c3c(-c4ccccc4)nn4ccccc34)cc12` the figure was 99%; with `O=Nc1c(-c2c(O)[nH]c3ccccc23)[nH]c2ccccc12`, 91%; with `Cn1cnc2cc3c(Nc4cccc(Br)c4)ncnc3cc21`, 89%.

For the compound `CC(C)n1cnc2/c(=N/c3cccc(Cl)c3)nc(NCCO)[nH]c21`, the residual activity stood at 117%. Consider `O=C(O)/C=C/c1cc(Br)c(Br)c(Br)c1Br`, for which the residual activity worked out at 82%. Regarding `Cc1nc(-c2ccccc2)c(-c2ccncc2)o1`, the residual activity is 135%. For the compound `COc1ccc(S(=O)(=O)N(CCO)c2ccccc2CN(C)C/C=C/c2ccc(Cl)cc2)cc1`, the residual activity was 97%.

In the case of `O=C1Nc2ccc(Cl)cc2/C1=C/c1cc(Cl)c(O)c(Cl)c1`, the residual activity came out at 100%.

Regarding `CO[C@@H]1[C@H](N(C)C(=O)c2ccccc2)C[C@H]2O[C@]1(C)n1c3ccccc3c3c4c(c5c6ccccc6n2c5c31)C(=O)NC4`, the residual activity stood at 60%. In the case of `CC(C)c1nn(-c2c(Cl)cccc2Cl)c2nc(Cc3ccc(OCCO)cc3)[nH]c(=O)c12`, the residual activity turned out to be 84%.
